# Test results taken from PMC4336329 (PLoS ONE, 2015).
# In all, about 310,000 compounds went through this assay and about 14,000 (4.5%) showed an effect of 50% or more. The effect is printed as a negative number. The sample holds strong results, similar compounds and a random draw of the others, so the mix is not that of the screen.
# Biological target: human ether-à-go-go-related gene (hERG) potassium channel (human, UniProt Q12809)
# Assay: primary screen, population patch clamp on CHO cells stably expressing hERG; higher = less effect of the substance
# 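Further: peak tail current of the secondary pulse compared with the same well before compound.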
# Sequence of human ether-à-go-go-related gene (hERG) potassium channel (Q12809 whole entry, looked up): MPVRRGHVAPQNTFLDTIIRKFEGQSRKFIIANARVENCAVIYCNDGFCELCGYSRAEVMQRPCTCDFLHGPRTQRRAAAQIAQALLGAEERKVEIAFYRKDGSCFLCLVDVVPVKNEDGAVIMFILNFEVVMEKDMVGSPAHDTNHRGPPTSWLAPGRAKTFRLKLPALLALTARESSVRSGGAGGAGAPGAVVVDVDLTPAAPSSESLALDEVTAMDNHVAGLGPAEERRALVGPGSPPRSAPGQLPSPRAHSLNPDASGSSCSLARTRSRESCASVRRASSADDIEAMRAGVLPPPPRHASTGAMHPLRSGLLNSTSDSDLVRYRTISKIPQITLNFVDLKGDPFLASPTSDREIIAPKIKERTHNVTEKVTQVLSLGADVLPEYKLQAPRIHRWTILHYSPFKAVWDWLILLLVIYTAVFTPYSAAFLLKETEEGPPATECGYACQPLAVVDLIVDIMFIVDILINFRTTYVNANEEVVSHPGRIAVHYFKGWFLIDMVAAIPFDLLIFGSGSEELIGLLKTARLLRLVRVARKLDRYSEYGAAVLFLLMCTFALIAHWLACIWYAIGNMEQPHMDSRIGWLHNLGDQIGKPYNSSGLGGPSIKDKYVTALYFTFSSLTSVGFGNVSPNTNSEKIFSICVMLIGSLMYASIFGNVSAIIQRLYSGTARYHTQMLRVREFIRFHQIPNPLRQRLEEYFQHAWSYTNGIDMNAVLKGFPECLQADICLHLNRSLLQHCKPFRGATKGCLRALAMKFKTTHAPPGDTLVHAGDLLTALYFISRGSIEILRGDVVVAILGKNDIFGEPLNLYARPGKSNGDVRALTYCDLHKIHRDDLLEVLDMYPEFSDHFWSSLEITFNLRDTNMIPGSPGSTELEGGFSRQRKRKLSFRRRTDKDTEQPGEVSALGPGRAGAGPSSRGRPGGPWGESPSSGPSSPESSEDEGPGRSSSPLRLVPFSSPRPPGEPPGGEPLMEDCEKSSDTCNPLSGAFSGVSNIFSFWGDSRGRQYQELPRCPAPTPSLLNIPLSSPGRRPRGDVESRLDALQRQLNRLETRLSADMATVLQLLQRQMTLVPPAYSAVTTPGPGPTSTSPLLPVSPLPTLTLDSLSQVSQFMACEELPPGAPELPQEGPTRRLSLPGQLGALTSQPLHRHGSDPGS
row,Structure (SMILES),"hERG current change (%, negative = inhibition) at 10uM [%]"
1,Cc1cc(C)c[n+](CC(=O)c2ccccc2)c1.[Br-],22.8
2,CCOc1cc(-c2noc(CCC(=O)Nc3cccnc3)n2)ccc1OC,10.4
3,CNC(=O)CNC(=O)Nc1ccc(Cl)c(Cl)c1,9.11
4,CSCCC(NS(=O)(=O)/C=C/c1ccccc1)C(=O)NCCc1ccc(S(N)(=O)=O)cc1 (centres unmarked),7.59
5,O=C(Cn1cncn1)N/N=C/c1cc([N+](=O)[O-])ccc1O,1.67
6,C/[N+]([O-])=C\c1coc2ccccc2c1=O,-1.4
7,COc1ccc(Br)cc1/C=N/NC(=O)CN1CCCCC1,-4.99
8,O=C(C1=C[C@@H](c2ccc(Br)cc2)C[C@@H](OCCCCO)O1)N1CCN(Cc2ccc3c(c2)OCO3)CC1,-55.3
9,N#Cc1cc([N+](=O)[O-])ccc1N1CCN(c2ccccc2O)CC1,-35
10,O=c1cc(-c2cc3ccccc3o2)c2cc(O)ccc2o1,13.3
11,COc1ccc2nc(NC(C)=O)sc2c1,-4.83
12,COc1ccc(C(C(=O)NC2CCCC2)N(C(=O)c2snc(C(N)=O)c2N)C2CCCC2)cc1OC (centres unmarked),5.77
13,COc1ccc(CCNC(=O)C2CCN(Cc3nc(-c4ccccc4C)oc3C)CC2)cc1OC,-79.2
14,O=C(c1ccc(F)cc1)C(Cc1ccccc1)N1CCCCC1 (centres unmarked),1.82
15,COc1cccc(CN(C)C(=O)c2cccc(OCc3ccccc3)c2)c1,13.1
16,Clc1ccccc1Cn1nnc2c(Nc3ccccc3)ncnc21,-0.775
17,COc1ccccc1C(=O)Nc1ccnn1C1CCN(Cc2cnc(N(C)C)s2)CC1,-65
18,COC(=O)CCCC(NC(=S)N1CC2C[C@@H](C1)Cn1c2cccc1=O)C(=O)OC (some centres unmarked),8.56
19,Cc1cc(=O)oc2c1ccc1ccccc12,18.7
20,COc1ccc(S(=O)(=O)N2CCOCC2)cc1NC(=O)CSc1nnc2ccccn12,5.54
21,Cc1occc1-c1nnc(SCC(=O)Nc2ccc3c(c2)OCO3)n1CC1CCCO1 (centres unmarked),-2.13
22,CCCCCCn1c(CN2CCCCC2CC)nc2c1c(=O)n(C)c(=O)n2C (centres unmarked),-51.9
23,CCC(CC)C(=O)N1N=C(c2ccc(NS(C)(=O)=O)cc2)CC1c1ccccc1 (centres unmarked),-41.4
24,Cc1c(C(=O)Nc2cccc(Cl)c2)cn2c(nc3ccccc32)c1C#N,6.75

row,Structure (SMILES),"hERG current change (%, negative = inhibition) at 10uM [%]"
1,COc1ccccc1C(=O)NCCC(=O)N(C)CC(=O)Nc1ccc(C)cc1,7.91
2,Cc1ccc(CNC(=O)CCSCc2ccc(C)cc2)cc1,-2.27
3,Cc1ccc(C)c(-n2c(=O)c(C#N)cc3c(=O)n4ccccc4nc32)c1,30.5
4,COc1ccccc1Nc1nc(N)nc(CN2CCN(Cc3ccccc3)CC2)n1,-73.2
5,COc1ccccc1C(=O)NCC(=O)NCCC(c1ccccc1)c1ccccc1,-64.4
6,COc1ccc(Cl)cc1NC(=O)CN1CCN(S(=O)(=O)N2CCOCC2)CC1,-55.9
7,CCCCN(C)CCCNC(=O)c1cn(CC)c2ccc(S(=O)(=O)N3CCOCC3)cc2c1=O,10.3
8,O=C(CNC(=O)C1COc2ccccc2O1)N/N=C\c1ccc(Cl)cc1 (centres unmarked),-69.4
9,O=[N+]([O-])c1cc(-n2cnnn2)ccc1N1CCC(Cc2ccccc2)CC1,-54.9
10,CCOC(=O)Cn1c(=N)n(CCOc2ccc3ccccc3c2)c2ccccc21.Cl,-75.3
11,COc1ccc(-c2c(C)n([O-])c3c([n+]2=O)CCCC3)c(OC)c1,6.26
12,COc1ccc(C2Nc3ccccc3C(=O)N2Cc2ccccc2)cc1CN1CCOCC1 (centres unmarked),-63.5
13,Cc1ccc(S(=O)(=O)N2CCC(N3CCCCCC3)CC2)cc1,-23.2
14,Cn1nnnc1SCC(=O)Nc1ccc(N2CCOCC2)cc1,5.57
15,COc1ccc(NC(=S)NCCSc2ccc(C)cc2)c(OC)c1,5.2
16,COc1ccc(NC(=O)CCOc2ccc(C)cc2)cc1S(=O)(=O)N1CCOCC1,-34.9
17,NC1=Nc2cccc3cccc1c23,21.3
18,COc1cc(NC(=O)CN(c2ccc(C)cc2)S(=O)(=O)c2c(C)noc2C)cc(OC)c1,16.3
19,CCSc1ccc([C@@H]2[C@H]3C(=O)N(C)C(=O)[C@H]3[C@]3(C(=O)OC)CCCCN23)cc1OC.O=C(O)C(F)(F)F,-8.41
20,Cn1c(CCC(=O)Nc2cc(S(C)(=O)=O)ccc2Cl)nc2cc(S(=O)(=O)N3CCOCC3)ccc21,-25.4
21,COCCn1c(=S)[nH]c2cc(OC)c(OC)cc2c1=O,11
22,O=C(NCCc1ccccn1)c1cc(-c2ccc(Cl)cc2)nc2ccccc12,-19.6
23,COc1cc(NC(=O)c2ccccc2Cl)c(OC)cc1NC(=O)CN1CCOCC1,-3.34
